Only some compounds are listed: those with a hit (about 2.2% of all), similar ones and a draw of the others.
ATXN viability: Viability Counterscreen for Primary qHTS for Inhibitors of ATXN expression; AID 651635, 2014; 0.49% of 400,000 active; Potency, µM (titrated, usually from 56.7 µM), hits mostly cytotoxic; S2 cells (HEK-293 line with an ATXN2-luciferase reporter) viability, CellTiter-Fluor protease fluorescence, 24 h; further: potency means the concentration at half of the fitted maximal effect; nearly all actives have a fitted effect of over 40% in size
TGFb SMAD3 inh: qHTS for Inhibitors of TGF-b; HepG2 CAGA-GFP TGF-b/SMAD3 reporter, GFP fluorescence, 18 h; TGF-beta stimulated, 500 pg/mL final; Potency, µM (doses to about 46.1 µM), for the others: top-dose activity, negative = inhibition, most hits filed as inhibitors; 1.2% of 410,000 active; AID 588855, 2011; further: potency means the concentration at half of the fitted maximal effect; on the % scale 0 is the no-effect control and ±100 the full control effect; nearly all actives have a fitted effect of over 65% in size
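Read-out: total well GFP (ex488/em500-530) summed from mean per-cell fluorescence. Cells: HEPG2 CAGA-GFP, 1% FBS DMEM, 18 h at 37 degrees C with 500 pg/mL final TGF-beta. Unstimulated wells served as the full-inhibition control; stimulated DMSO wells = 0%.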
LDHA block: qHTS assay for inhibitors of human lactate dehydrogenase; L-lactate dehydrogenase A chain (Homo sapiens), P00338; purified LDHA, NADH/diaphorase-resazurin fluorescence; hits give low values; activity change, % (values are at about 110 or 230 µM); 0.15% of 480,000 active; in the data active means activity change below about -30%; inconclusive means mostly about -25% to -30%;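 further: plate controls were DMSO wells for no effect and wells without enzyme for full effect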
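Human LDH5 (2 nM) was incubated with 0.06 mM NADH and 0.2 mM pyruvate for 5 min at room temperature in Tris pH 7.4. Remaining NADH was coupled through diaphorase/resazurin, and resorufin fluorescence was read at 0 and 20 min.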
HepG2 tox: qHTS for Inhibitors of TGF-b: Cytotox Counterscreen; 0.76% of 410,000 active; AID 588856, 2011; HepG2 CAGA-GFP viability, ATP luminescence, 18 h; Potency, µM (highest dose often 46.1 µM), inactives show top-dose activity change, negative = cytotoxicity, actives largely listed as cytotoxic; further: potency means the concentration at half of the fitted maximal effect
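HepG2 CAGA-GFP cells (1000/well, DMEM with 1% FBS) received compound, then TGF-beta at 500 pg/mL final, and were incubated 18 hours at 37 degrees C. Viability was read by CellTiter-Glo luminescence. Media-only wells were set as complete cell-killing and DMSO as no toxicity.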
IDH1 R132H inh: qHTS for Inhibitors of mutant isocitrate dehydrogenase 1 (IDH1): qHTS. Isocitrate dehydrogenase [NADP] cytoplasmic (Homo sapiens), O75874. IDH1-R132H enzyme, NADPH consumption, diaphorase/resazurin fluorescence. Potency, µM (top dose mostly 76.6 µM), without a hit: top-dose activity change, negative = inhibition, usual class: inhibitors. 0.093% of 390,000 active; further: potency means the concentration at half of the fitted maximal effect; on the % scale 0 is the no-effect control and ±100 the full control effect; nearly all actives have a fitted effect of over 65% in size
Target sequence (O75874 whole entry R132H, stated change not applied): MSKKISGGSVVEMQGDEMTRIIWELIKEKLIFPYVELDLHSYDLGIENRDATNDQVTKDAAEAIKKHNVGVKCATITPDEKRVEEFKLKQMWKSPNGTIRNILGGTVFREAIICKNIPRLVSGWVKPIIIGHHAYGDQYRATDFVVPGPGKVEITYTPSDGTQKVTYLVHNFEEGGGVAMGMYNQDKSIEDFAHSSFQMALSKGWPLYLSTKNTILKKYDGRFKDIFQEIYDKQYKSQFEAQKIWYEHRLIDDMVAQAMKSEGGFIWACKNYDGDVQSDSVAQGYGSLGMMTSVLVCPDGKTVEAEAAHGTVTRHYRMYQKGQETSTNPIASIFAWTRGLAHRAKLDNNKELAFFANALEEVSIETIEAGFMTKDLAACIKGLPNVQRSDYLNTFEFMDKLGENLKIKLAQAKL
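IDH1-R132H (0.5 ug/mL dispensed) in pH 7.5 Tris buffer was preincubated 30 min with compound, then given a substrate mix of 0.016 mM NADPH and 2 mM alpha-KG for 80 min at room temperature; remaining NADPH was read by diaphorase/resazurin fluorescence.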
ATXN2 expr inh: Primary qHTS for Inhibitors of ATXN expression. HEK-293 ATXN2-luciferase reporter, luminescence, 24 h. Potency, µM (top dose mostly 57 µM), for the others: at the top dose activity change, negative = inhibition, usual class: inhibitors. 0.72% of 360,000 active; further: potency means the concentration at half of the fitted maximal effect; on the % scale 0 is the no-effect control and ±100 the full control effect; nearly all actives have a fitted effect of over 55% in size
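ATXN2-luciferase reporter cells (luciferase flanked by upstream and downstream ATXN2 gene portions) were treated 24 h at 37 °C with compounds at up to 57 uM. SteadyGlo luminescence gave expression; GF-AFC fluorescence gave viability.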
* hit, by the source's call; i = inactive; ? = inconclusive; nt = not tested or not shown; ! = not confirmed by another sample; [ ] = remark or other dose. Unless noted, the call rests on the fitted dose curve; in most records, active means well fitted curve in the direction sought with a large enough effect; inconclusive means small, poorly fitted or top-dose-only effect, or another doubt; inactive means no such curve, though single readings can be large; an effect the other way counts as inactive or inconclusive.

SMILES | ATXN viability | TGFb SMAD3 inh | LDHA block | HepG2 tox | IDH1 R132H inh | ATXN2 expr inh
CC(C)c1ccc(C2C3=C(CC(C)(C)CC3=O)NC3=C2C(=O)c2ccccc23)cc1 (centres undefined) | 14µM* | ? | -7 | -10% | -10% | ?
CCN(CCCNC(=O)c1cc2cc3ccc(OC)cc3nc2s1)c1cccc(C)c1 | nt | 13µM* | 0 | 13µM* | -14% | -31%
CCOC(=O)C1=C(COC(=O)c2ccc3ccccc3c2O)NC(=O)NC1C (centres undefined) | i | 3% | -3 | -24% | -11% | nt
CCCNC(=O)C1CCN(Cc2cc3ccccc3n2Cc2ccccc2)CC1 | ? | ? | 1 | -35% | 3% | ?
CCCC(CC)Sc1nc2c([nH]1)c(=S)n(C)c(=O)n2C (centres undefined) | i | 7.9µM* | 3 | -1% | 3% | -28%
COc1cc(/C=C2\CCC/C(=C\c3ccc(O)c(OC)c3)C2=O)ccc1O | nt | ? | 21 | 10µM*! | -19% | ?
Cn1c(=O)c2sccc2n2c(CCCC(=O)Nc3ccc(Cl)cc3)nnc12 | i | -5% | -1 | 0% | -7% | -20%
O=C(/C=C/NNC(=O)c1ccccc1)c1ccccc1 | i | -29% | -4 | -17% | 15% | -5%
O=C(N/N=C\c1ccc(-c2ccccc2[N+](=O)[O-])o1)C1COc2ccccc2O1 (centres undefined) | i | 2% | 2 | 0% | 5% | -25%
S=C(NCCCN(Cc1ccc(Cl)c(Cl)c1)c1ccc(Br)cn1)NCCc1cnc[nH]1 | nt | nt | 3 | nt | nt | nt
NC(N)=NCCN1CCCCCCC1 | i[0.575 µM] | nt | nt | nt | nt | 18%[0.709 µM]
CC(C)CCN(CCC(C)C)C/C(O)=C(\C#N)c1nc(-c2ccccc2)cs1 | i | -9% | -5 | -32% | -8% | -9%
COC(=O)c1ccccc1NC(=O)Cn1c(=O)n(-c2ccc(Cl)cc2)c(=O)c2c(C)c(C)sc21 | i | 1% | -7 | 2% | -8% | 15%
N=C1N(c2ccccc2)C(=S)C(=Nc2ccccc2)N1c1ccccc1 | i | 1.6µM* | 13 | 20% | 2% | 34%
CCc1nc2ccc(C(=O)N3CCN(c4ccccc4)CC3)cn2c1N(C)CCC(C)C | i | 13µM* | 5 | -89% | nt | -1%
CN1CCC(NCc2ccccc2)CC1 | nt | nt | 4 | nt | nt | nt
Cn1ccc2c(-c3ccc(C(C)(C)C)cc3)cc3c(c21)C1CCC3O1 (centres undefined) | i | 11µM* | 4 | -39% | nt | 52%
CC(C)(C)n1nnnc1C(c1ccccc1)N1CCN(C(=O)c2ccco2)CC1 (centres undefined) | i | nt | 1 | nt | nt | 15%
CC(C)(C)C(=O)Nc1ccnn1C1CCN(C(=O)c2cccc(Cl)c2)CC1 | i | 0% | -4 | -29% | 7% | -11%
COc1ccc2c(c1)OCC(O)(c1ccccc1)C2=O (centres undefined) | i | 1% | -4 | 7% | 1% | 4%
Cc1ccc(CNc2nc(NC(C)C)nc3ccsc23)c(C)c1 | ? | ? | -9 | -57% | nt | ?
Cc1c(Cl)cccc1Nc1nn2c(=O)c3ccc(C(=O)NCCC4=CCCCC4)cc3nc2s1 | nt | -22% | -3 | -14% | -4% | nt
COC(=O)CCc1cc2c(C)cc(=O)oc2cc1O | nt | nt | 8 | nt | nt | nt
Cc1cccc2c(=O)cc(CSc3ccccc3NC(=O)c3cccc(Cl)c3)[nH]c12 | 32µM* | -32% | -1 | -28% | 0% | -8%
Cc1[nH]c2ccccc2c1/C=C/c1c(C)[nH]c2ccccc12 | nt | 6.3µM* | 1 | -48% | nt | nt
SMILES | ATXN viability | TGFb SMAD3 inh | LDHA block | HepG2 tox | IDH1 R132H inh | ATXN2 expr inh
CC1CCc2c(sc3nc(C4CC4)nc(N4CCN(C(=O)c5ccco5)CC4)c23)C1 (centres undefined) | ? | ? | -2 | 10µM* | ? | ?
CC[n+]1ccnc2ccccc21 | nt | 3.2µM* | 7 | 3.5µM* | nt | nt
COc1nc(Nc2ccc(O)cc2)nc(OC(C(F)(F)F)C(F)(F)F)n1 | i | ? | 3 | -64% | 6% | 0%
CCOC1=C2CN(S(=O)(=O)c3ccc(C)cc3)[C@H](c3cccc4ccccc34)C[C@H]2C(C#N)(C#N)C(C#N)(C#N)C1 | nt | ? | -6 | -43% | nt | 14µM*
O=C(CSCc1ccc(Cl)cc1)Nc1cc([N+](=O)[O-])ccc1O | ? | ? | -6 | -8% | -2% | ?
CC1=NN(C(=O)c2ccc(Br)cc2)C(O)(C(F)(F)OC(F)(F)F)C1 (centres undefined) | i | 16µM* | -5 | -60% | 5% | -8%
COc1ccc(F)cc1S(=O)(=O)NCCc1csc(-c2ccc(Cl)cc2)n1 | ? | 13µM* | 4 | -24% | -9% | ?
CN(CC(=O)Nc1cccc(F)c1)C(=O)c1cccc(S(=O)(=O)N2CCN(c3ccc(F)cc3)CC2)c1 | i | 13µM* | -1 | -29% | -9% | ?
COc1cc(SSc2cc(OC)cc([N+](=O)[O-])c2N)c(N)c([N+](=O)[O-])c1 | 7.9µM* | ? | -3 | -58% | 8% | nt
CCn1c(C)[n+](CCCS(=O)(=O)[O-])c2cc(Cl)c(Cl)cc21 | i | 0% | -46* | 2% | 8% | 53%
Fc1ccc(CCNC(=S)Nc2ccc(F)cc2)cc1 | i | 22% | 1 | -3% | 2% | 25%
O=C(OCCN1C(=O)c2ccccc2C1=O)c1cccs1 | i | 1% | -3 | 4% | 7% | 2%
Cc1snc(S(=O)(=O)/C(C#N)=N/Nc2ccc(C(F)(F)F)cc2)c1C#N | i | 10µM* | -5 | -32% | -9% | -9%

Source: PubChem (National Center for Advancing Translational Sciences (NCATS))
